Measurements from PubChem BioAssay (NCI).
Compounds without any hit were thinned out: in the full panel of roughly 83,000, 20% have a hit.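 Cells were grown in 96-well plates and exposed to the test compound at a single concentration for 48 hours; results are reported as percent growth, with values below 10 considered active.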 Values without a mark were called inactive. Activity calls are given as the source filed them.

System: NCI-H460 lung
Assay: NCI-60 one-dose screen, 48 h (100 = growth as untreated, 0 = no growth, -100 = all killed)
Details: 10 µM unless noted
Procedure: Growth inhibition of the NCI-H460 human Non-Small Cell Lung tumor cell line is measured as a screen for anti-cancer activity. Cells are grown in 96 well plates and exposed to the test compound for 48 hours. Compounds are tested at a single concentration, which is 10^-5 M for most compounds. The reported endpoint is percent growth (GI% or GIPRCNT), where numbers from 0 - 100% represent growth inhibition, and numbers from -100% - 0 represent cell death. For example, a value of 40 represents 60% growth inhibition. A value of 0 means no net growth occurred over the course of the experiment. A value of -40 indicates 40% of cells at the beginning of the experiment died by the end of the experiment. A value of -100 means all cells are dead at the end of the experiment.
NCI-60 Human Tumor Cell Lines Screen was performed using the standard one-dose NCI protocol, which is described in more detail at https://dtp.cancer.gov/discovery_development/nci-60/default.htm.
Compounds with GIPRCNT values below 10 were considered active. Activity score was based on GIPRCNT using the following formula: […]
Score is 0 for GIPRCNT values of 100 or above, 50 for GIPRCNT values of 0, and 100 for GIPRCNT values of -100.

Point of comparison: `O=C(O)CCCc1cnc2c3sccc3nc(SCc3c(Cl)cccc3Cl)n12`, growth 22.2%. Against it:
- C=CCn1c(SCC(=O)Nc2ccc(C(=O)/C=C/c3cc(OC)c(OC)c(OC)c3)cc2)nnc1-c1cc(-c2ccc(OC)cc2)nc2ccccc12 — higher, 88.9%
- COc1ccc(C2C3=C(COC3=O)N(CCO)c3cc4c(cc32)OCCO4)cc1OC (stereo not given) — lower, 10.4%
- C=C(c1ccc(C(=O)O)cn1)c1cc2c(cc1C)C(C)(C)CCC2(C)C — higher, 92.4%
- CCCCn1sc(=O)n(Cc2ccc(CNC(=O)OCc3ccc4c(Cl)cc(Cl)c(O)c4n3)cc2)c1=O — higher, 26.5%
- COC(=O)C1=C(C)NC(C)=C(C(=O)OCC(C)C)C1c1ccccc1[N+](=O)[O-] (stereo not given) — higher, 49.5%
- O=C(CSc1nc2ccc([N+](=O)[O-])cc2[nH]1)Nc1ccc(Br)cc1 — higher, 47.7%
- COc1cc2c(/C=C3\C(=O)Nc4ccccc43)c(C(=O)O)[nH]c2cc1C — higher, 105%
- O=c1[nH]cnc2c1C(c1ccc(Br)cc1)c1sc3c(F)cccc3c1O2 (stereo not given) — higher, 94.7%
- CCCCN1C(=O)/C(=c2\sc3n(c2=O)NC2C(N=3)N(CC)C(=O)N2CC)c2ccccc21 (stereo not given) — higher, 35.3%
- Cc1ccc(C)c2c1C(O)(C#Cc1ccccc1)c1ccccc1C2(O)C#Cc1ccccc1 (stereo not given) — higher, 23.8%
- CC1COCC(C)N1C1=C(Cl)C(=O)c2ccccc2C1=O (stereo not given) — higher, 104%
- COc1cc(-c2nc(NC(C)=O)sc2-c2ccnc(NCCNS(=O)(=O)c3ccccc3)n2)ccc1Cl — lower, 11.8%
- CCCC(O)Cn1ncc(C(=O)OCC)c1NC(=O)NCc1cccc(F)c1 (stereo not given) — higher, 107%
- COc1ccc(NC(=O)c2cccc(C3CCc4c(cc(OC)c(OC)c4OC)O3)c2)cc1 (stereo not given) — lower, 18.2%
- Nc1nc(C(=O)N/N=C/c2ccc(N3CCOCC3)cc2)nn1-c1ccc(S(N)(=O)=O)cc1 — higher, 110%
- Cc1ccc(/C=C(\C#N)C(=O)Nc2ncc(Cc3cc(Cl)ccc3Cl)s2)o1 — higher, 30.6%
- N=C(N)SCc1cccc2c(CSC(=N)N)cccc12 — higher, 103%
- Cc1ccc2nc(Cl)c(Cn3nnnc3SCc3ccccc3)cc2c1 — higher, 98.4%
- CC1(C)C2CC=C(/C=N/NC(=O)C3CCC(=O)N3)C1C2 (stereo not given) — higher, 102%
- O=C(CN1C(=O)/C(=C/c2ccco2)SC1=S)NCCc1c[nH]c2ccc(F)cc12 — higher, 103%
- CC/C=C1/C(=O)C=C[C@@H]1C/C=C\CCCC(=O)OC — higher, 97.9%
- COc1ccc(/C=C/C(=O)c2ccc(NC(=O)CSc3nnc(-c4cc(-c5ccccc5)nc5ccccc45)n3-c3ccccc3)cc2)cc1 — higher, 107%
- CNC(=O)c1cc(Oc2ccc3nc(NC(=O)Nc4ccc(Cl)c(Cl)c4)sc3c2)ccn1 — higher, 30.8%
- O=C1Nc2ccc(F)cc2/C1=C\c1nc(-c2ccccc2F)n2ccccc12 — higher, 50.5%
- O=C1/C=C/[C@@H](O)[C@@H]2C[C@@H](O)C[C@H]2/C=C/CCC[C@H](CCOCc2ccccc2)O1 — lower, 16.2%
- CC1(C)O[C@H]2OC3CCC(=O)CC3(O)[C@H]2O1 (stereo not given in full) — higher, 101%
- CC1O[C@@H]2C[C@@](O)([C@H]1O)n1c3ccccc3c3c4c(c5c6ccccc6n2c5c31)C(=O)NC4=O (stereo not given in full) — lower, 11.3%

`C[C@@H]1CC[C@@]2(OC1)O[C@H]1C[C@H]3[C@@H]4CC=C5C[C@@H](O[C@@H]6O[C@H](CO)[C@@H](O[C@@H]7O[C@@H](CO)[C@H](O)[C@H]7O)[C@H](O)[C@H]6O[C@@H]6O[C@@H](C)[C@H](O)[C@@H](O)[C@H]6O)CC[C@]5(C)[C@H]4CC[C@]3(C)[C@H]1[C@@H]2C` was tested, and the growth was -93.7% (active).
In the case of `NC(=O)c1ccc(NC(=O)c2oc3ccccc3c2-c2cnn(-c3ccccc3)c2)cc1`, the growth is reported as 5.78% [50 µM] (active).
`O=C1C(Cl)=C(NCCN2CCOCC2)C(=O)c2ncccc21` was tested, and the growth was 0.786% (active).
`CCc1ccc(CCC(=O)Nc2ncc(Cc3ccc(Cl)cc3)s2)o1` was tested, and the growth was 6.53% (active).
With `Cc1ccc(/C=C2\CN(C(=O)C(Cl)Cl)C/C(=C\c3ccc(C)cc3)C2=O)cc1` the growth was -56.1% (active).
With `CCN1C(=O)N(CC)C2C1NN=c1s/c(=C\c3cc4ccccc4[nH]3)c(=O)n12` (stereo not given) the growth was 0.818% (active).
`O=C1/C(=C/c2ccccc2)CN(C(=O)c2cccnc2)C/C1=C\c1ccccc1` was tested, and the growth was -35.1% (active).
For `CC1(C)CC[C@]2(C(=O)N3CCOCC3)CC[C@]3(C)C(=CC[C@@H]4[C@@]5(C)C/C(=C/c6ccncc6)C(=O)C(C)(C)[C@@H]5CC[C@]43C)[C@@H]2C1`, the growth was -21.8% (active).
In the case of `O=C1c2cc3c(cc2-c2c1c1ccc(Cl)cc1c(=O)n2C[C@H](O)CO)OCO3`, the growth is reported as -12.1% (active).
With `CC(=O)c1c(Nc2ccc(F)c(F)c2F)[nH]c2c(F)cc(F)cc2c1=O` the growth was 2.98% (active).
`COc1ccc2nc3cc(Cl)ccc3c(NCCN)c2c1` was tested, and the growth was -71.4% (active).
In the case of `Cc1ncc(C(=O)Nc2ccc(CN3CCN(C)CC3)c(C(F)(F)F)c2)cc1C#Cc1cnc(N)c2ccncc12`, the growth is reported as -65.5% (active).
